Drawing on PubChem BioAssay AID1347071 (National Center for Advancing Translational Sciences (NCATS), 2019), this text covers Potency for 28 compounds.

In all, about 410,000 compounds went through this assay and about 260 (0.063%) were called active. Where a call stands in place of a potency, no number is given. Not shown: some 2% with an inconclusive outcome. This is one part of a sample in which actives are shown more often than they occur. Calls come from the whole dose curve; as a rule, active = well fitted activation curve with a large enough effect; inconclusive = small, poorly fitted or top-dose-only effect; inactive = no such curve, though single readings can be large or run the other way.
Potency is the fitted concentration of half-maximal effect.

The test can be described thus: qHTS for compounds that reverse cellular toxicity of Amyloid beta (A-beta) peptide in yeast: Primary Screen. Note: nearly all actives have a fitted effect of over 55% in size. To be noted: yeast expressing A-beta42, growth rescue, OD600, 48 h; series mostly up to 46.1 µM. In short, it runs like this:
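Yeast growth medium received pinned compounds, then yeast cells expressing toxic A-beta were added; plates incubated at 30 C for 48 hr. Growth read as absorbance at 600 nm, normalized to DMSO and equimolar FeCl3 plus clioquinol controls.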
On the technique in general: Quantitative high-throughput screening tests each substance at several concentrations.
Turning to `Cc1ccc2oc3c(c(=O)c2c1)C(c1ccc(O)cc1)N(Cc1ccc2c(c1)OCO2)C3=O` (stereo not drawn), the Potency entry is “inactive”.
To `COc1ccc(OC)c(-n2nnc3c(sc4nc(C)c(Br)c(C)c43)c2=O)c1` belongs “inactive”.
As to `FC(F)(F)c1ccccc1Cc1c(-c2ccccc2)nc2c3ccccc3ccn12`, the Potency is 12.6 µM (active).
Consider `COc1ccc(Cn2ccn(CC(=O)Nc3cc(C)ccc3C)c(=O)c2=O)cc1`, for which the Potency result is “inactive”.
As for `CCN(c1ncnc2c1cnn2-c1ccc(C)cc1)C1CCCCC1`, the Potency entry was “inactive”.
Turning to `CCCn1c(=S)[nH]c2ccc(C(F)(F)F)cc21`, the Potency entry was “inactive”.
To `CCN(C(=O)Cn1cc(S(=O)(=O)N2CCN(c3ccccc3F)CC2)c2ccccc2c1=O)c1ccc(C)c(C)c1` belongs “inactive”.
To `CC(C)CCNC(=O)CSc1nc2ccccc2nc1Cc1ccc(Cl)cc1` belongs “inactive”; to `COc1cc(CNCCSc2nnnn2C)ccc1OCc1ccc(Cl)cc1Cl`, “inactive”; to `Cc1ccc(C2c3[nH]c4ccccc4c3CCN2C(=O)c2cccc(C)c2)cc1` (stereo not drawn), “inactive”.
`CCC1CCCCN1C(=O)Cn1c(=O)n(CCCCCC(=O)NCc2ccccc2)c(=O)c2sccc21` (stereo not drawn): the Potency result is “inactive”.
As to `N#Cc1nc(/C=C/c2ccc(F)cc2)oc1NC1CCCCC1`, the Potency entry was “inactive”.
Regarding `Cc1csc2nc(COC(=O)c3ccc(NC(=O)COc4ccccc4F)cc3)cc(=O)n12`, the Potency result was “inactive”.
With `COc1cccc(CN2CCc3nc(SCC(=O)Nc4ccccc4)[nH]c(=O)c3C2)c1`, the Potency entry is “inactive”.
Take `CCCCn1c(=N)c(S(=O)(=O)c2ccccc2)cc2c(=O)n3cccc(C)c3nc21`: the Potency result is “inactive”.
The value for `Cc1cc(C)cc(-n2ccnc2SCC(=O)Nc2nc3ccccc3s2)c1` was “inactive”.
Turning to `Cc1ccc(C)c(Cn2c(=O)n(CCC(=O)NCc3ccc4c(c3)OCO4)c(=O)c3sccc32)c1`, the Potency result is “inactive”.
To `Cc1c(NC(=O)C(C)(C)C)cccc1-c1nc2ccccc2s1` belongs “inactive”; to `COc1ccccc1N1CCN(C(=O)C2CCN(S(=O)(=O)c3c(C)noc3/C=C/c3ccc(C)cc3)CC2)CC1`, “inactive”.
To `CCOC(=O)C1CCN(c2csc3ccc(C)cc3c2=O)CC1` belongs “inactive”; to `COc1ccc(OCCCn2c(C)nc3cc(C)c(C)cc32)cc1`, “inactive”; to `Cc1ccc(C)c(N2CCN(CCCNC(=O)Nc3ccc(Cl)cc3)CC2)c1`, “inactive”.
For the compound `Cc1cccc(C)c1NC(=S)N(Cc1cccnc1)Cc1ccccc1Cl`, the Potency entry is “inactive”.
To `COc1cc(OC)c(NC(=O)N2CC3CCCN3c3ccccc32)cc1Cl` (stereo not drawn) belongs “inactive”.
To `CCOC(=O)c1nnn(CC(=O)NC(=O)Nc2ccccc2F)c1C(=O)OCC` belongs “inactive”.
The value for `Cc1cccc(NC(=O)C2CCCN2S(=O)(=O)c2cccc3nsnc23)c1C` (stereo not drawn) was “inactive”; that for `Cc1onc(-c2ccc(F)cc2F)c1C(=O)Nc1cccc(C(F)(F)F)c1` was “inactive”; that for `CCc1ccccc1NC(=O)N1CCN(C(=O)c2nsc3ccccc23)CC1` was “inactive”.
